The nature of experiment [1]: small molecules captured by biotinylated probe aFSTL3 – biochemical, small-molecule microarray, fluorescence 635/667, stem cell growth factor project, primary screen (AID 1064).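 Also: measures binding of the biotinylated anti-FSTL3 antibody to printed compounds.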 Particulars: higher = more signal.
Experiment [2] in a line: binders from COS7 lysate, DM2A8 probe, primary screen, torsin A project, cell lysate, small-molecule microarray, fluorescence 635/667 (AID 1065). As to conditions: higher = more signal, COS7 lysate expressing mutant human TOR1A.
Experiment [3] in a line: small molecules captured by biotinylated probe aFGF2 – biochemical, small-molecule microarray, fluorescence 635/667, stem cell growth factor project, primary screen (AID 1067).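 Also: measures binding of biotinylated aFGF2 protein to printed compounds on slides; z-score merges feature fluorescence and signal-to-noise across triplicate slides.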 Particulars: higher = more signal.
Experiment [4] in a line: small molecules captured by biotinylated probe aFGF10 – biochemical, small-molecule microarray, fluorescence 635/667, stem cell growth factor project, primary screen (AID 1071).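 Also: score merges 667 nm spot intensity and signal to noise from triplicate slides.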 Particulars: higher = more signal.
In experiment [5] the target is Neurogenic locus notch homolog protein 2 (Homo sapiens) (UniProt Q04721). Description: small molecules binding Notch2 protein – biochemical, small-molecule microarray, 635 nm fluorescence, stem cell growth factors, primary screen (AID 1073). As to conditions: higher = more signal.
Experiment [6] has as its target Pro-neuregulin-1, membrane-bound isoform (Homo sapiens) (UniProt Q02297). The experiment in a line: small molecules binding neuregulin-1 protein – biochemical, small-molecule microarray, fluorescence 635/667, psychiatric disease protein project, primary screen (AID 1075).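 Also: score combines 667 nm spot fluorescence with signal to noise.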 As to conditions: NRG1 binding, 635 nm fluorescence, higher = more signal.
The subject of experiment [7] is Neuregulin-1 EGF-like domain. The experiment in a line: small molecules binding NRG1 EGF domain – biochemical, small-molecule microarray, 635 nm fluorescence, primary screen (AID 1081).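 Also: binding of the protein to compounds printed on small-molecule microarray slides.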 Particulars: higher = more signal.
Experiment [8] can be described thus: FRG1 expression reporter modulators in myotubes – cell-based, C2C12 myotubes, firefly/Renilla luciferase, luminescence, FRG1 inhibition for FSHD, primary screen (AID 1084). Particulars: FRG1 promoter luciferase, higher = more signal, called active from +8 up or from −8 down.
A short description of experiment [9]: small molecules captured by biotinylated probe aFST – biochemical, small-molecule microarray, fluorescence 635/667, stem cell growth factor project, primary screen (AID 1086).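 Also: score merges 667 nm fluorescence with signal-to-noise of each printed compound spot.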 Particulars: higher = more signal.
The nature of experiment [10]: binders of probe aHhip on microarray, primary screen, stem cell growth factor project, biochemical, small-molecule microarray, fluorescence 635/667 (AID 1087).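 Also: score merges spot fluorescence at 667nm with spot signal to noise ratio.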 Particulars: higher = more signal.
For experiment [11], the system named is PRMT1 (protein arginine N-methyltransferase 1). Description: small molecules binding arginine methyltransferase PRMT1 – biochemical, small-molecule microarray, 635 nm fluorescence, primary screen (AID 1088).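 Also: binding of Prmt1 protein to compounds spotted on small-molecule microarray slides.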 As to conditions: higher = more signal.
A short description of experiment [12]: growth effects on S. cerevisiae YJM789 – YJM789 clinical isolate, OD600, 24 h, basal, primary screen (AID 1089).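 Also: growth of clinical yeast isolate S. cerevisiae YJM 789 seeded 1000 cells per well; test concentration not given here.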 As to conditions: higher = more signal, called active from +8 up or from −8 down.
The nature of experiment [13]: S. pombe growth modifiers, basal conditions – strain 972, OD600, 24 h, no modulator, primary screen (AID 1090).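 Also: basal condition with compound alone and no growth modifier present; test concentration not given here.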 As to conditions: S. pombe 972 growth, higher = more signal, called active from +8 up or from −8 down.
The nature of experiment [14]: budding yeast growth modifiers under rapamycin – strain BY4716, OD600, 96 h, primary screen (AID 1091). Also: test concentration not given here. Particulars: S. cerevisiae BY4716 + rapamycin, higher = more signal, called active from +8 up or from −8 down.
Experiment [15] has as its target Torsin-1A-interacting protein 2 (Homo sapiens) (UniProt Q8NFQ8). Description: small molecules binding lysate-expressed LULL1 – cell lysate, human LULL1 lysate, 635/667 nm fluorescence, primary screen (AID 1092).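 Also: probe is lysate of COS7 cells overexpressing human LULL1; score merges per-feature 667 nm fluorescence with signal-to-noise.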 As to conditions: small-molecule microarray, hLULL1 lysate binding, 635 nm fluorescence; higher = more signal.
Experiment [16] is described as follows: optical density change of DRC41 E. coli – strain DRC41, OD650, 24 h, E. coli filamentation project, primary screen (AID 1093).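 Also: MC1000 strain lacking acrAB efflux and sulA so SOS filamentation is blocked; test concentration not given here.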 As to conditions: E. coli DRC41 growth, higher = more signal, called active from +8 up or from −8 down.
A short description of experiment [17]: probe aLefty2 binding to arrayed compounds – biochemical, biotinylated probe, 635/667 nm fluorescence, primary screen (AID 1094).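 Also: score merges spot fluorescence near 667 nm with spot signal-to-noise ratio.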 Particulars: small-molecule microarray, higher = more signal.
In experiment [18] the test system is Noggin (protein binding on small-molecule microarray). The experiment in a line: small molecules binding Noggin protein – biochemical, 635/667 nm fluorescence, primary screen (AID 1095).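 Also: score merges 667 nm feature fluorescence with signal to noise over triplicate slides.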 Particulars: 635 nm fluorescence, higher = more signal.
Experiment [19] addresses Neurogenic locus notch homolog protein 3 (Homo sapiens) (UniProt Q9UM47). The experiment in a line: small molecules binding NOTCH3 protein – biochemical, 635/667 nm fluorescence, primary screen (AID 1096). Particulars: small-molecule microarray, 635 nm fluorescence, higher = more signal.
A short description of experiment [20]: probe aEGFR binding to arrayed compounds – biochemical, biotinylated probe, 635/667 nm fluorescence, primary screen (AID 1097).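 Also: probe is a biotinylated anti-EGFR antibody binding compounds printed on slides; score combines fluorescence near 667 nm and signal to noise of each spot.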 As to conditions: small-molecule microarray, higher = more signal.

Active and inactive are the calls of the source.

In PubChem BioAssay one finds composite z-score and z-score data, which are given here for five compounds.

Neurogenic locus notch homolog protein 3 (Homo sapiens), sequence (Q9UM47 whole entry, looked up): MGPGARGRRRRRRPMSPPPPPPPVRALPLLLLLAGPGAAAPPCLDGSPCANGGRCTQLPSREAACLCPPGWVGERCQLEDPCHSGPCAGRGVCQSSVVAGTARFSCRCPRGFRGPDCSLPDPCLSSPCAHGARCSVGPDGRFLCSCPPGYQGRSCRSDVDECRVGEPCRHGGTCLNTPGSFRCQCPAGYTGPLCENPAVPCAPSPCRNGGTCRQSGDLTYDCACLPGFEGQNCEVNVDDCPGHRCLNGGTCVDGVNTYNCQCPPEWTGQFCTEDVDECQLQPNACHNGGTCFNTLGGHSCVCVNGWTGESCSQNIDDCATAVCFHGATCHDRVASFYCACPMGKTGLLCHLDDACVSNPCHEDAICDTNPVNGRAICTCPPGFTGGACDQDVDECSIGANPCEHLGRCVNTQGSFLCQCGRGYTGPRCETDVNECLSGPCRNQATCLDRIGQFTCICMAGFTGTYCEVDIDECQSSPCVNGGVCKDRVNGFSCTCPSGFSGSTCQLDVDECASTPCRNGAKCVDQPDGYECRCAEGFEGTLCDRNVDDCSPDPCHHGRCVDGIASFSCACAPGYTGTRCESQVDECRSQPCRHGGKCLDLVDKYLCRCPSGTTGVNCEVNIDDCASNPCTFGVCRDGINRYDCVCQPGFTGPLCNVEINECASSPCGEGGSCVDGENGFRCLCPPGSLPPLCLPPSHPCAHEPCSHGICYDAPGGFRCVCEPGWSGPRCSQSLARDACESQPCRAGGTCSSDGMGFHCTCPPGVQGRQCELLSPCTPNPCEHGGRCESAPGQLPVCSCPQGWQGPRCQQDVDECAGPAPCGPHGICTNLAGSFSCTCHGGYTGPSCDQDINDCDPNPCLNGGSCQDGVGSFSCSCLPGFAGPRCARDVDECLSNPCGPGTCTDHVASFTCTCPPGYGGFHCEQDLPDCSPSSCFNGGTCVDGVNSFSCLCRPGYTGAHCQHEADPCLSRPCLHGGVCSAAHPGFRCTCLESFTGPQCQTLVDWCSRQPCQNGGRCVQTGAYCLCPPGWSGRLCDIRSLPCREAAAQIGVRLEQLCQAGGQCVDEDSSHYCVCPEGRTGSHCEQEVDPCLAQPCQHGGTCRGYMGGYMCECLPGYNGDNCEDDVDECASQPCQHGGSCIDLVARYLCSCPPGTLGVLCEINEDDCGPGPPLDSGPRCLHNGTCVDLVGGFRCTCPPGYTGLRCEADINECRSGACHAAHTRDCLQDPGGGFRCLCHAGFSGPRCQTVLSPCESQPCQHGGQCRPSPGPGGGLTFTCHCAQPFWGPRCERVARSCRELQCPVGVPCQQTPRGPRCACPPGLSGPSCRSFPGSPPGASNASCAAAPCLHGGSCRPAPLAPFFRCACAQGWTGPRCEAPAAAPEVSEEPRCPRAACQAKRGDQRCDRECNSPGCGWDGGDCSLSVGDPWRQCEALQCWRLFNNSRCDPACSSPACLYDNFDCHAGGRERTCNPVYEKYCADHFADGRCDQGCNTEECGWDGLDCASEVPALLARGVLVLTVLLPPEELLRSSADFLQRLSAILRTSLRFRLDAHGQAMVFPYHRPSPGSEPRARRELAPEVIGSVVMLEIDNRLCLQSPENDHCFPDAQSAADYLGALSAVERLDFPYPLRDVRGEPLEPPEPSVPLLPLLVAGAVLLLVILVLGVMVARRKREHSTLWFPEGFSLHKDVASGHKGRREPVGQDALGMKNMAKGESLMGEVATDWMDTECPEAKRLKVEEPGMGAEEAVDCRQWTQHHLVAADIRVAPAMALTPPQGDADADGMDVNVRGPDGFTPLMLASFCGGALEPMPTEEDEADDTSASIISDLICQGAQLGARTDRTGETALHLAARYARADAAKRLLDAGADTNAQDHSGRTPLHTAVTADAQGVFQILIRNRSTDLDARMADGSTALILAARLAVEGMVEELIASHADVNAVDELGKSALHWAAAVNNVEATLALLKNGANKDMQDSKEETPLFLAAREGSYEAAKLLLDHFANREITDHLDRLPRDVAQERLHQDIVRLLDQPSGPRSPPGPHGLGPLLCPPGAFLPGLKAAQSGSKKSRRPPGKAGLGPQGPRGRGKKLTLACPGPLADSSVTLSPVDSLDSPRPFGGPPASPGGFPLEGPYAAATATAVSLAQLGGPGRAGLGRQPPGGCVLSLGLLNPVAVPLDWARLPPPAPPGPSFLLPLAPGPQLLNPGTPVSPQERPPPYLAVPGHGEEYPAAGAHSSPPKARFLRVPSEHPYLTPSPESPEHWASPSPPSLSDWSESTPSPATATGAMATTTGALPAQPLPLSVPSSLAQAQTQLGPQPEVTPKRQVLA
Neurogenic locus notch homolog protein 2 (Homo sapiens), sequence (Q04721 whole entry, looked up, canonical isoform): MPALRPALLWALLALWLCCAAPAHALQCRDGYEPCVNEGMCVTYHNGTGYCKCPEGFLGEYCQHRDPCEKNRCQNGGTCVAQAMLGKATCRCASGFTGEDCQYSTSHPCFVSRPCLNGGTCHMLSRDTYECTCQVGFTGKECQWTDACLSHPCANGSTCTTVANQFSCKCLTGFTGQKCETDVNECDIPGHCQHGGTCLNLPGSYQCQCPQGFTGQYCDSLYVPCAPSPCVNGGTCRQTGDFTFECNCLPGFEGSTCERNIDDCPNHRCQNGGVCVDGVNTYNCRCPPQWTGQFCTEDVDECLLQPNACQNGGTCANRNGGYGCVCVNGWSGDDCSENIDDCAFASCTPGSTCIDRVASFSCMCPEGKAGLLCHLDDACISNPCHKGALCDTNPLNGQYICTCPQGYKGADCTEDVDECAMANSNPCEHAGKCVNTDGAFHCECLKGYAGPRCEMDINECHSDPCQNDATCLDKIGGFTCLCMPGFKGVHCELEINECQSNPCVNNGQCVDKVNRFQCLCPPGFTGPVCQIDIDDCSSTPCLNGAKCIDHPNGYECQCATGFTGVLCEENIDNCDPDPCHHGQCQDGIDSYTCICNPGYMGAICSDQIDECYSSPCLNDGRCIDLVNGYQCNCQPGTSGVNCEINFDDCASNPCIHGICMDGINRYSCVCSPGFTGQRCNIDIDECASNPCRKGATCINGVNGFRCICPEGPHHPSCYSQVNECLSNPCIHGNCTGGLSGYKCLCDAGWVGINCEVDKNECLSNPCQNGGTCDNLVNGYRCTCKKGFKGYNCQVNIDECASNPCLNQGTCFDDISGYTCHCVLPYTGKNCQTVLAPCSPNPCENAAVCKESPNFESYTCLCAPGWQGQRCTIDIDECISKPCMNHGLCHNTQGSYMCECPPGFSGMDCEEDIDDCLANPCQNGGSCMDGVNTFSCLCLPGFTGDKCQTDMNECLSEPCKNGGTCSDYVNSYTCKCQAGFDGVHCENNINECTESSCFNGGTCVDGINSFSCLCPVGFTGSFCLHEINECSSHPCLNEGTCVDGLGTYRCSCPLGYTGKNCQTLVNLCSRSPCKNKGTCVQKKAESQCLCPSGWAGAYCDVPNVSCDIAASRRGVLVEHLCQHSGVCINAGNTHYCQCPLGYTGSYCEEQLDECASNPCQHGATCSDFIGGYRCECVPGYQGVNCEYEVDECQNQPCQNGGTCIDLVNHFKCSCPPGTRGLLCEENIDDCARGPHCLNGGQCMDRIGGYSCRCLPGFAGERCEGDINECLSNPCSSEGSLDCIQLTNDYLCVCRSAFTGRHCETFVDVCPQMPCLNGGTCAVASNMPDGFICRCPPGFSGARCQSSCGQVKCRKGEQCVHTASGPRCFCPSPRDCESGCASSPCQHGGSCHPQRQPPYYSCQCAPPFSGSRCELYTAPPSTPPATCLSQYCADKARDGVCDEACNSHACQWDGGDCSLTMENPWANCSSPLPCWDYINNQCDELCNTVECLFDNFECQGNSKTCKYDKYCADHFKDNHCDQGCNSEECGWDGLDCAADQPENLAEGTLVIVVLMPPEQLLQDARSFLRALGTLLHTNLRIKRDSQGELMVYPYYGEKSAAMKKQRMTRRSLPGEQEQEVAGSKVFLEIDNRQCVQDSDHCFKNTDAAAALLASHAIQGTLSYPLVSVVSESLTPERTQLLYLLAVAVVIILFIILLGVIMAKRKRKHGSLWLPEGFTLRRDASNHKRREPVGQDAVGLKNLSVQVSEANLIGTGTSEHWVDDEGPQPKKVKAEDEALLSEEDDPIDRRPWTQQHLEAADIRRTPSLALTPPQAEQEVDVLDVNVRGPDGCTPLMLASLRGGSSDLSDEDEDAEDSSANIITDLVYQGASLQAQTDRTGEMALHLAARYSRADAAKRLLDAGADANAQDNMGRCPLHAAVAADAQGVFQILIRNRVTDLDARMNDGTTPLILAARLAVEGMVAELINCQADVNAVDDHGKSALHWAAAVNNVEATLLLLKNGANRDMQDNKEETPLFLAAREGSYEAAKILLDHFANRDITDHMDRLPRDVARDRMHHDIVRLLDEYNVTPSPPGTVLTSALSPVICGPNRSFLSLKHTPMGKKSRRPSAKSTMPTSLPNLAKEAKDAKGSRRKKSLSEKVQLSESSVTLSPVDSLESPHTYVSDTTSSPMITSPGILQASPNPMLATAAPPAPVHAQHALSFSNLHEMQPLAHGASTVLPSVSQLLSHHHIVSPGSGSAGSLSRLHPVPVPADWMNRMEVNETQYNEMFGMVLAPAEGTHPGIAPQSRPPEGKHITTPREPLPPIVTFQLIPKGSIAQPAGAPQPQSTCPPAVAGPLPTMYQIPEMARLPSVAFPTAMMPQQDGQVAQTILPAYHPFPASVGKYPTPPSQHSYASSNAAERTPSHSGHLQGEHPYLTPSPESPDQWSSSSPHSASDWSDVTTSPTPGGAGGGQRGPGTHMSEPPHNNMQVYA

Regarding `COC(=O)C1(Cc2ccccc2)C=C2C(=C(C)C(=O)C2C)CN1` (stereo not given), the composite z-score was 0.601 in [1]; 0.158 in [2]; -0.0032 in [3]; 0.137 in [4]; 1.01 in [5]; 0.643 in [6]. For the same compound, the composite z-score in experiment [7] was 0.635; in experiment [9], 0.66; in experiment [10], -0.199; in experiment [11], -0.467; in experiment [15], 2.04; in experiment [17] it was 0.732. Also, the results for the composite z-score in experiment [18], in [19] and in [20] were -0.233, -0.016 and -0.0146, respectively. For the same compound, the z-score in experiment [8] was 0.0369 (inactive); in experiment [12], -1.06 (inactive); in experiment [13], 0.163 (inactive); in experiment [14], -0.0472 (inactive); in experiment [16], -0.366 (inactive).
Regarding `C=C(COC)C(=O)CC[C@@H](OC(=O)c1ccccc1-c1ccccc1C(=O)O)c1ccc(OCCO)cc1`, the composite z-score in experiment [1] was -0.209; in experiment [2], 0.487; in experiment [3] it was -0.132; in [4] it was -0.252; in [5] it was -0.638; in experiment [6] it was -0.335. Moreover, the composite z-score in experiment [7] was 0.685; in experiment [9], -0.0463; in experiment [10] it was -0.0994; in experiment [11] it was 1.39; in experiment [15] it was 0.886; in experiment [17], -0.0341. For the same compound, the composite z-score in [18] was 1.26; in [19], 0.505; in experiment [20], -0.139. Also, the z-score in [8] is 2.6 (inactive); in experiment [12], -0.656 (inactive); in experiment [13], -0.943 (inactive); in experiment [14], -0.856 (inactive); in [16], 0.315 (inactive).
As to `COC(=O)[C@@]1(Cc2ccc(OC)cc2)[C@H]2c3cc(C(=O)N4CCCC4)n(Cc4c(CO)[nH]cc(C)c4=O)c3C[C@H]2CN1C(=O)c1ccccc1`, the composite z-score is 0.0744 in experiment [1]; 0.31 in experiment [2]; -0.06 in experiment [3]; 0.505 in experiment [4]; 1.57 in [5]; 1.11 in experiment [6]. In addition, the composite z-score in [7] was 0.802; in experiment [9], 0.829; in experiment [10], 0.0302; in experiment [11] it was 0.413; in experiment [15], 3.35; in experiment [17], 0.601. For the same compound, the composite z-score is -0.243 in experiment [18], 0.381 in experiment [19] and -0.0728 in experiment [20]. The z-score in experiment [8] was -1.02 (inactive); in [12], -1.56 (inactive); in [13], 0.801 (inactive); in experiment [14], 0.147 (inactive); in [16], -0.391 (inactive).
As to `CC(C)=CCCC(C)=CC(O)C1C=CC2C(=O)NC(=O)C2N1Nc1ccccn1` (stereo not given), the composite z-score in experiment [1] was -0.631; in [2], 1.6; in experiment [3], 0.059; in experiment [4], 1.16; in experiment [5] it was 1.57; in experiment [6], 0.966. For the same compound, the composite z-score is 1.23 in experiment [7]; 1.21 in experiment [9]; -0.109 in experiment [10]; 1.56 in [11]; 1.8 in experiment [15]; 0.212 in [17]. In addition, the composite z-score was found to be 1.36 in experiment [18], 1.11 in [19] and 0.186 in [20]. In addition, the z-score is -0.385 (inactive) in [8]; -1.17 (inactive) in experiment [12]; 0.504 (inactive) in experiment [13]; -0.952 (inactive) in [14]; -0.978 (inactive) in experiment [16].
As to `O=C(NC1CC1)[C@@H]1c2ccccc2C(=O)N(CC23CC4CC(CC(C4)C2)C3)[C@H]1c1ccc(CO)cc1`, the composite z-score in experiment [1] is -0.314; in experiment [2] it was 0.179; in [3], 0.0319; in experiment [4], 0.581; in [5], 1.44; in experiment [6], 0.264. Besides, the composite z-score was 1.29 in experiment [7]; 0.556 in [9]; -0.0645 in experiment [10]; 1.53 in experiment [11]; 3.15 in experiment [15]; -0.2 in experiment [17]. The composite z-score came to 1.47 in [18], 1.02 in experiment [19] and 0.0201 in experiment [20]. Also, the z-score in experiment [8] is -3.56 (inactive); in experiment [12], -0.706 (inactive); in experiment [13] it was -0.682 (inactive); in [14], -0.437 (inactive); in [16], -0.103 (inactive).
